About 3,100 (0.84%) of roughly 370,000 compounds were called active. This excerpt belongs to a sample that is enriched for actives. Unmarked numbers belong to inactive results.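 The calls were made as follows: active = inhibition above the mean of compounds lying between control limits plus 3 SD, set per campaign (cut at about 8.5% in these data); inactive = the rest.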
molecular target: Disintegrin and metalloproteinase domain-containing protein 17 (Homo sapiens) (UniProt P78536); assay: ADAM17 inhibitors, primary screen, biochemical, QFRET (AID 720648); details: recombinant ADAM17, EDANS/DABCYL FRET peptide cleavage; at 6.95 µM; active compounds read high;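 also: 0% = DMSO-only wells as the low control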
Sequence (P78536 215-824 limits assumed): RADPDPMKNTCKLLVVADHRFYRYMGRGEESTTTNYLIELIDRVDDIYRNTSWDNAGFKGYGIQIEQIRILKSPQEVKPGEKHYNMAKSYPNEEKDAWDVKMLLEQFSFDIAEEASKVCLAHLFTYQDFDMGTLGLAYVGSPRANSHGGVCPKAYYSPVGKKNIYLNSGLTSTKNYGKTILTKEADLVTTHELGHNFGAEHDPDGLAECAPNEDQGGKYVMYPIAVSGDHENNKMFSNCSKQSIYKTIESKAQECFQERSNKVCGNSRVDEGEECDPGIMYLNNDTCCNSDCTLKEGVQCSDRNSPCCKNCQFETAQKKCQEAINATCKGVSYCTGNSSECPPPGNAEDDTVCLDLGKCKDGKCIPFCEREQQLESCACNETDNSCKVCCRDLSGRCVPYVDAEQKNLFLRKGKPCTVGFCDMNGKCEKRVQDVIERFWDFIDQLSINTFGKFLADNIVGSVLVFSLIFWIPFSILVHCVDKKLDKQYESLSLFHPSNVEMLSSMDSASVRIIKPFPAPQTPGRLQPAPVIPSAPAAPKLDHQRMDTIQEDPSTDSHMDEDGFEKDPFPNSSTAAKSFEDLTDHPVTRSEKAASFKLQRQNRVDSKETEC

Q: For `O=C(CSc1nnc(COc2ccccc2)n1Cc1ccco1)c1ccc2ccccc2c1`, which inhibition is on record?
A: Its inhibition is 8.38%.

Q: For `CCOc1ccc2nc(Cl)c(C3CC(c4ccccc4)=NN3C(=O)c3cccs3)cc2c1` (configuration not stated), which inhibition is on record?
A: Its inhibition is -2.13%.

Q: Which inhibition does the source give for `C=CCN(C)CC#Cc1ccccc1` here?
A: The inhibition was 4%.

Q: For `Cc1cc(-c2ccc(C)c(S(=O)(=O)NCCCN(Cc3ccccc3)C(C)C)c2)on1`, which inhibition is on record?
A: The inhibition was -3.83%.

Q: Which inhibition does the source give for `CC(CCN1CCC(C(O)(c2ccccc2)c2ccccc2)CC1)Oc1ccc(C(F)(F)F)cc1` (configuration not stated) here?
A: Its inhibition is 3.8%.

Q: How did the inhibition turn out when `O=C(c1ccccc1)N1CCN(c2ccc([N+](=O)[O-])c(NCc3ccco3)c2)CC1` was run?
A: The inhibition was 9.15% (active).

Q: `CCC(C)(C)NC(=O)C(c1cccn1C)N(Cc1ccc(C)cc1)C(=O)Cn1nnc2ccccc21` (configuration not stated) was tested. Which inhibition did it give?
A: The inhibition was 0.71%.

Q: For `FC(F)(F)c1cccc(Cn2ccc3ccc(-c4ccc5ccn(Cc6ccccc6)c5c4)cc32)c1`, which inhibition is on record?
A: Its inhibition is -14.4%.

Q: With `N/C(Cc1ccc([N+](=O)[O-])cc1)=N\OC(=O)C1CCCCC1` as the molecule, how does the inhibition read?
A: Its inhibition is -3.25%.

Q: How did the inhibition turn out when `CC1CCN(c2ccc(C(=O)O)cc2NS(=O)(=O)c2ccc(Br)s2)CC1` was run?
A: Its inhibition is -2.39%.

Q: Which inhibition does the source give for `COC(=O)C[C@@H]1CC[C@H]2[C@@H](COc3ccc(NS(=O)(=O)CC(F)(F)F)cc3C(=O)N2C)O1` here?
A: The inhibition was -6.55%.

Q: `COc1ccc(NC(=O)COC(=O)CNC(=O)C2CCCCC2)cc1` was tested. Which inhibition did it give?
A: The inhibition was -0.83%.

Q: `CN(Cc1ccc(F)cc1)C(=O)COc1ccc2ccccc2c1` was tested. Which inhibition did it give?
A: Its inhibition is -3.83%.

Q: `Cc1cc(=O)[nH]c(SCC(=O)Nc2ccc(F)cc2F)n1` was tested. Which inhibition did it give?
A: Its inhibition is 6.65%.

Q: For `N[C@@H](Cc1ccccc1)C(=O)N1CCC[C@@H]1C(=O)N1CCC2CCN(S(=O)(=O)c3ccccc3)CC21` (some centres not stated), which inhibition is on record?
A: Its inhibition is -3.15%.

Q: With `C[C@@H]1CN([C@H](C)CO)C(=O)c2cc(-c3ccc(F)cc3)cnc2O[C@H]1CN(C)C(=O)c1ccc(F)cc1` as the molecule, how does the inhibition read?
A: The inhibition was 11.7% (active).

Q: `O=C(CSc1ccccc1)Nc1cc(Cl)ccc1Oc1ccccc1` was tested. Which inhibition did it give?
A: The inhibition was 2.94%.

Q: `C=CCOC/C=C/C#CCN(CC=C)Cc1ccc(OC)cc1OC` was tested. Which inhibition did it give?
A: The inhibition was -0.84%.

Q: Which inhibition does the source give for `Cc1cccc(C(=O)Nc2c(-c3ccc(F)cc3)nc3ncccn23)c1` here?
A: The inhibition was -94.5%.

Q: Which inhibition does the source give for `O=C(COC(=O)CCCSc1nc2ccccc2[nH]1)Nc1ccc(Oc2ccccc2)cc1` here?
A: Its inhibition is 10.8% (active).

Q: For `CSc1ccc(C=Nn2c(-c3ccc(F)cc3)n[nH]c2=S)cc1`, which inhibition is on record?
A: Its inhibition is -0.62%.

Q: For `O=C(C(=O)N1CCC(CNS(=O)(=O)Cc2ccccc2)CC1)c1cc2ccccc2o1`, which inhibition is on record?
A: The inhibition was -3.01%.

Q: Which inhibition does the source give for `O=C(Nc1nc2ccc(Cl)cc2s1)c1cc(-c2ccc(Cl)cc2)nc2ccccc12` here?
A: Its inhibition is -5.76%.

Q: For `CCN1C(=O)C(=O)N(CC(=O)Nc2cc(C)ccc2C)C1=O`, which inhibition is on record?
A: Its inhibition is -0.07%.

Q: With `CCCCCC(=O)N1C[C@H](O)[C@@H](n2cc(COC(=O)c3ccccc3)nn2)C[C@@H]1c1ccc(C)cc1` as the molecule, how does the inhibition read?
A: Its inhibition is 8.64% (active).

Q: With `COc1cc(C(=O)NNC(=O)c2ccc(S(=O)(=O)N3CCCCC3)cc2)cc(OC)c1OC` as the molecule, how does the inhibition read?
A: Its inhibition is 0.14%.

Q: How did the inhibition turn out when `Cc1ccc(C)c(NC(=S)NNC(=S)Nc2ccc(C(C)C)cc2)c1` was run?
A: Its inhibition is 11% (active).

Q: How did the inhibition turn out when `CCN1C(=O)[C@H]2[C@@H](c3ccc(C(F)(F)F)cc3)N[C@]3(CCCN(Cc4ccc(Br)cc4)C3=O)[C@H]2C1=O` was run?
A: The inhibition was 0.02%.

Q: Which inhibition does the source give for `COc1cc(C2C(C(=O)c3ccco3)=C(O)C(=O)N2c2cc(C)on2)ccc1OCc1ccccc1` (configuration not stated) here?
A: Its inhibition is -1.07%.

Q: Which inhibition does the source give for `O=C(O)CCC(=O)N(Cc1ccco1)c1nc(-c2ccccc2)cs1` here?
A: Its inhibition is -2.47%.

Q: Which inhibition does the source give for `Cc1ccc(S(=O)(=O)N2CCN(C(=O)COC(=O)CNC(=O)c3ccc(C(C)(C)C)cc3)CC2)c(C)c1` here?
A: Its inhibition is -2.11%.

Q: How did the inhibition turn out when `Cc1c(C(C)c2ccccc2O)[nH]c2ccccc12` (configuration not stated) was run?
A: The inhibition was 4.61%.

Q: Which inhibition does the source give for `O=C(Nc1ccc(F)cc1)N1CCCC(c2nc3c(nnn3Cc3ccccc3Cl)c(=O)[nH]2)C1` (configuration not stated) here?
A: The inhibition was -4.29%.

Q: With `CCC(C)[C@@H](C(=O)OC)N(CCc1cn(Cc2ccccc2)nn1)S(=O)(=O)c1ccccc1Br` (some centres not stated) as the molecule, how does the inhibition read?
A: Its inhibition is 6.37%.

Q: `Cn1c(=O)c2c(nc(N/N=C/c3cccs3)n2Cc2ccc(Br)cc2)n(C)c1=O` was tested. Which inhibition did it give?
A: Its inhibition is 9.47% (active).

Q: With `Cc1sc2nc(SCC(=O)c3ccc(O)c(O)c3)n(Cc3ccco3)c(=O)c2c1C` as the molecule, how does the inhibition read?
A: The inhibition was 10.2% (active).

Q: Which inhibition does the source give for `O=C(COc1ccccc1)Nc1nonc1NC(=O)COc1ccccc1` here?
A: The inhibition was -4.34%.

Q: With `CCOc1ccc(Nc2nc(Cc3nnc(SCC(=O)NC4CCCC4)n3C)cs2)cc1` as the molecule, how does the inhibition read?
A: Its inhibition is -1.2%.

Q: Which inhibition does the source give for `COC(=O)[C@H](C(C)C)N1CCc2nnn(Cc3ccc(C)cc3)c2-c2ccccc2S1(=O)=O` here?
A: The inhibition was 2.97%.

Q: For `COc1ccc([C@@H]2[C@@H]3C(=O)N(C(C)(C)C)C(=O)[C@@H]3[C@]3(Cc4ccccc4)C(=O)N(c4cccc(Br)c4)C(=O)N23)cc1`, which inhibition is on record?
A: Its inhibition is 13.1% (active).

Q: `COc1ccc(C2CC=C(C(=O)O)C(c3ccccc3F)N2S(=O)(=O)c2ccc(C)cc2)cc1OC` (configuration not stated) was tested. Which inhibition did it give?
A: The inhibition was -3.14%.

Q: With `Cc1cc(=O)[nH]c(SCC(=O)Nc2ccc(Cl)cc2C)n1` as the molecule, how does the inhibition read?
A: The inhibition was 3.04%.

Q: For `CN1[C@H](Cc2ccccc2)COc2cccc(N3CCSCC3)c2S1(=O)=O`, which inhibition is on record?
A: The inhibition was -1.43%.

Q: For `Cc1cc(C)c(C#N)c(SCc2[nH]nc3c2C(c2ccccc2)C(C#N)=C(N)O3)n1` (configuration not stated), which inhibition is on record?
A: Its inhibition is 12.4% (active).

Q: How did the inhibition turn out when `COc1ccc(CN(CCN2CCOCC2)C(=O)c2ccc(C)cc2)cc1OC` was run?
A: Its inhibition is 2.83%.

Q: Which inhibition does the source give for `COc1ccc(CN(C)C(=O)CC(c2ccccc2)c2ccccc2)cc1` here?
A: The inhibition was 11% (active).

Q: How did the inhibition turn out when `O=C1CCC(C(=O)OCC(=O)Nc2ccc(OC(F)F)cc2)=NN1` was run?
A: Its inhibition is 5.95%.

Source: PubChem BioAssay AID720648 (The Scripps Research Institute Molecular Screening Center, 2013)
